# An excerpt weighted towards active compounds, which were near 3.5% of everything screened.
# MITF primary: MITF inhibitors, primary screen, biochemical, AlphaScreen, human; Microphthalmia-associated transcription factor (Homo sapiens), O75030; AlphaScreen MITF homodimerization, bead proximity signal; inhibition, % at 2.6 µM; hit rate 0.91% among 650,000; AID 1259374, 2018; in the data active = inhibition above about 50%
# TEAD-YAP inh: TEAD-YAP interaction inhibition, primary screen, TEAD-YAP interaction inhibitor project, luminescence, HEK-TIYL cells; TEAD-Gal4/YAP UAS-luciferase luminescence; hit rate 1.4% among 640,000; inhibition, % at 9.12 µM; in the data active = inhibition above about 32%
# FBW7 act: FBW7 E3 ligase activators, primary screen, biochemical, AlphaScreen, human; normalized activity (activation), % at 26.1 µM; AID 1259310, 2017; F-box/WD repeat-containing protein 7 (Homo sapiens), Q969H0; AlphaScreen FBW7–phospho-cyclin E peptide binding, activator screen; hit rate 0.13% among 650,000; in the data active = normalized activity above about 1.9%;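 also: purified mutant Fbw7 with reduced substrate affinity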
# GPR151 ag: activators of human GPR151, primary screen, cell-based, PathHunter beta-arrestin, luminescence. hit rate 1% among 650,000. PathHunter beta-arrestin GPR151 cells. G-protein coupled receptor 151 (Homo sapiens), Q8TDV0. activation, % at 11.2 µM. AID 1508602, 2020; in the data active = activation above about 4.9%
# Target sequence (Q8TDV0 whole entry, looked up): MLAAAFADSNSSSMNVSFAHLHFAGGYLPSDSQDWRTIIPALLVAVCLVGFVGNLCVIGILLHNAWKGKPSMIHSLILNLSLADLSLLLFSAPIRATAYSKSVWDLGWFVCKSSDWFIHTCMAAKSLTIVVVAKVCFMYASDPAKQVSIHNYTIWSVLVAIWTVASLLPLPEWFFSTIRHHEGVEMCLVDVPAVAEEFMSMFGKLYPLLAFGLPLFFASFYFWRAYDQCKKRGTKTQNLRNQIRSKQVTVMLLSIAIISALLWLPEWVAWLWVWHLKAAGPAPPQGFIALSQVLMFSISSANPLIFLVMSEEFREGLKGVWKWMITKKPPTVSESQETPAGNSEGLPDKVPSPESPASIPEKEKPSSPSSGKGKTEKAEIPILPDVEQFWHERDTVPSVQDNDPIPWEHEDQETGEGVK
# Hits are given with their value; n = inactive; x = no result given.
SMILES,MITF primary,TEAD-YAP inh,FBW7 act,GPR151 ag
CN1CC=C(c2noc(CCC(=O)N3CCN(c4ncccn4)CC3)n2)CC1,n,n,n,n
CN1CCN(c2cc(N3CCCCCC3)c([N+](=O)[O-])cc2F)CC1,n,n,n,n
CC(C)=CCCC1(C)C=Cc2c(O)c3c(c(CC=C(C)C)c2O1)OC12C(=CC4CC1C(C)(C)OC2(C/C=C(\C)C(N)=O)C4=O)C3=O (stereo unspecified),n,38,n,n
N#CCCn1cc(C(=O)NCc2ccccc2)c(-c2cccc([N+](=O)[O-])c2)n1,n,n,n,n
O=C1NC(=O)N(Cc2ccco2)C(=O)/C1=C\c1cn(Cc2ccccc2)c2ccccc12,n,n,n,n
CCN(CC)c1ccc(CNC(C)C(O)c2ccccc2)cc1 (stereo unspecified),n,53,n,n
Clc1ccccc1C1C=C(c2cccnc2)Nc2ncnn21 (stereo unspecified),n,n,n,n
Cc1ccc(Cn2nc(C)c(C(=O)O)c2Cl)cc1,n,n,n,n
O=C(CCl)Nc1ccc(Cl)cc1C(=O)c1ccccc1,n,35,n,n
CCn1cnc2c(Nc3cccc(Cl)c3)nc(N[C@@H]3CCCC[C@@H]3N)nc21,n,46.3,n,n
O=C(c1ccccc1Cl)c1cc([N+](=O)[O-])ccc1-n1cccc1,n,51,n,n
Cc1cccc(N2CCN(C(=O)CCc3nc(C4=CCN(C)CC4)no3)CC2C)c1 (stereo unspecified),n,n,4.1,n
CN(C)c1nc(OCC(Cl)(Cl)Cl)nc(N(C)C)n1,n,n,n,n
Clc1ccc(CNc2nccs2)cn1,n,n,n,n
O=c1cccc2n1CC1CC2CN(C(=S)Nc2ccc(I)cc2)C1 (stereo unspecified),n,n,n,n
O=C1NC(=S)N(Cc2ccco2)C(=O)/C1=C\c1cccs1,82.0,n,n,n
COc1ccc(CCNCc2ccc[nH]2)cc1,n,n,n,n
Cc1cc(C(=O)O)c(C)n1C1CCCCC1,n,n,n,n
CN1CC=C(c2noc(CCC(=O)Nc3ccccc3Cl)n2)CC1,n,n,n,n
CC1(C)OB(O)c2ccc(C3=NOC(c4cc(Cl)c(F)c(Cl)c4)(C(F)(F)F)C3)cc21 (stereo unspecified),x,x,x,n
O=C(CN1CCN(c2ccccc2)CC1)Nc1ccc(Br)cc1C(=O)c1ccccc1Cl,n,n,n,n
CN1CCN(Cc2cccc(F)c2F)CC1CCO (stereo unspecified),n,n,n,n
COc1ccc(CN2CCN(C(C)C)CC2CCO)c(C)c1C (stereo unspecified),n,n,n,n
O=C1NC(=O)C(=Cc2ccc(OCc3cccc(C(=O)O)c3)cc2)C(=O)N1,n,71,n,n
Cc1cc([N+](=O)[O-])c2ccccc2[n+]1[O-],n,92,n,n
SMILES,MITF primary,TEAD-YAP inh,FBW7 act,GPR151 ag
O=C1Nc2ccccc2/C1=C/c1nc2ccccc2c(=O)n1-c1ccccc1,n,n,n,n
CC(C)N1CCN(Cc2ccc(Br)cc2)CC1,n,n,n,n
NC(=O)C1CCN(/C=C2\C(=O)NC(=O)N(Cc3ccco3)C2=O)CC1,58.0,n,n,n
COc1ccccc1N1CCN(Cc2ccc(F)cc2)CC1,n,n,n,n
NCCc1cc(O)c(O)cc1O,113.8,n,n,n
COc1ccccc1CCNCc1cc(OC)c2c(c1)OCO2,n,n,n,n
O=c1c(O)c(-c2ccc(O)c(O)c2)oc2c(O)c(O)cc(O)c12,57.2,n,n,n
C[C@@H]1O[C@@H](O[C@H]2C[C@@H](O)[C@]3(CO)[C@@H]4C(CC[C@]3(O)C2)[C@@]2(O)CC[C@H](C3COC(=O)C3)[C@@]2(C)C[C@H]4O)[C@H](O)[C@H](O)[C@H]1O (stereo partly specified),n,94,n,n
CN1C(=O)NC(=O)/C(=C\c2cccc(Oc3ccccc3)c2)C1=O,64.8,n,n,n
C=CCOc1ccc(/C=C(\C)[N+](=O)[O-])cc1OC,n,42,n,n
COC1CC(O[C@H]2CC[C@]3(C=O)C4CC[C@]5(C)C(C6=CC(=O)OC6)CC[C@]5(O)C4CC[C@]3(O)C2)OC(C)C1O (stereo partly specified),n,101,n,n
CCC(C)N1CCN(Cc2cccc(Cl)c2)CC1 (stereo unspecified),n,n,n,n
COc1ccccc1N1CCN(Cc2ccccc2[N+](=O)[O-])CC1,n,n,n,n
Cc1ccc(-n2c(/C=C/c3ccccc3Br)nc3ccccc3c2=O)cc1,n,51.3,n,n
Cc1cccc(N2CCN(CC(=O)Nc3ccc(Br)cc3C(=O)c3ccccc3Br)CC2)c1,n,n,n,n
CCOC(=O)C1C2NC(=S)N(c3ccc(C)cc3)C1(C)Oc1c(Cl)cc(Cl)cc12 (stereo unspecified),n,63.4,n,n
C[C@@H]1O[C@@H](O[C@H]2C[C@@H](O)[C@]3(CO)C4C(CC[C@]3(O)C2)[C@@]2(O)CC[C@H](C3=CC(=O)OC3)[C@@]2(C)C[C@H]4O)[C@H](O)[C@H](O)[C@H]1O (stereo partly specified),n,99,n,n
COc1cccc(CN2CCN(c3ccc(Cl)cc3)CC2)c1O,n,n,n,n
O=C(Oc1ccc([N+](=O)[O-])c2cccnc12)c1cccc(S(=O)(=O)N2CCOCC2)c1,72,n,n,n
CN1CC=C(c2noc(CCC(=O)Nc3cccc(Cl)c3)n2)CC1,n,n,1.9,n
COc1ccc(C2(CN)CCCC2)cc1,n,n,n,n
O=C1NC(=S)NC(=O)C1=Cc1ccc(-c2ccc(C(=O)O)c(O)c2)o1,82,n,n,n
O=C1/C(=C/c2cccnc2)N2CCC1CC2,n,n,n,n
c1cc2c(cc1-c1ccc3c(c1)OCO3)COC1(CCNCC1)O2,n,n,n,n
COC1=CC2([N+](=O)[O-])CN(C)CC([N+](=O)[O-])(C1)C2 (stereo unspecified),n,n,n,n
O=C1NC(=S)N(c2ccccc2)C(=O)/C1=C\C=C\c1ccco1,75,n,n,n
OCCC1CN(Cc2cccc(Cl)c2)CCN1Cc1ccccc1 (stereo unspecified),n,n,n,n
O=C1NC(=S)NC(=O)C1=Cc1ccc(-c2ccc(C(=O)O)cc2)o1,63,n,n,n
O=[N+]([O-])c1cccc(CN2CCN(Cc3ccccc3)CC2)c1,n,n,n,n

# Bioassay records (PubChem)
